# Screening data (PubChem)
# p53ts 39C tox – cytotoxicity in p53ts cells at nonpermissive temperature; H1299-p53A138V viability at 39C, ATP luminescence, 24 h; Potency, µM (series often up to 46.1 µM), for inactives: at the top dose activity change, negative = cell killing, hits mostly cytotoxic; actives 1.5% (n = 130,000); further: on the % scale 0 is the no-effect control and ±100 the full control effect; nearly all actives have a fitted effect of over 55% in size
# Caspase-1 inhib – allosteric or competitive inhibitors of human caspase-1. Caspase-1 enzyme, Ac-WEHD-AFC fluorogenic rate. Potency, µM (top dose mostly 57.5 µM), for inactives: at the highest dose activity change, negative = inhibition, most hits filed as inhibitors. actives 0.03% (n = 75,000). AID 900;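 further: plate controls were vehicle for no effect and no substrate for full effect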
# Caspase-7 inhib – allosteric or competitive inhibitors of human caspase-7; P55210; recombinant caspase-7, Ac-DEVD-AFC fluorescence rate; Potency, µM (titrated, usually from 57.5 µM), for the others: at the top dose activity change, negative = inhibition, most hits filed as inhibitors; actives 0.02% (n = 75,000); AID 889; active means well fitted inhibition curve with a large enough effect in the main read-out, with a control signal flat, not every such curve was filed as active; inconclusive means small, poorly fitted or top-dose-only effect, or a change in a side signal; further: % of control where 0% means no effect
# FLuc inh – firefly luciferase inhibition; AID 411; purified firefly luciferase, luminescence, 8 min; actives 2.2% (n = 72,000); Potency, µM (top dose mostly 57.1 µM), for the others: at the top dose activity change, negative = inhibition, most hits filed as inhibitors; P08659; further: on the % scale 0 is the no-effect control and ±100 the full control effect; nearly all actives have a fitted effect of over 40% in size
#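 Compounds were tested as concentration series (qHTS) against purified P. pyralis luciferase with luciferin and 10 uM ATP in 50 mM imidazole pH 7.2, 50 mM KCl, 7 mM MgCl2, 0.01% Tween 20, 0.05% BSA. Luminescence was read after 8 min at ambient temperature.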
# p53ts 32C kill – p53ts cell cytotoxicity, permissive temperature; H1299-p53A138V at 32C, ATP luminescence viability, 24 h; Potency, µM (series often up to 46.1 µM), for inactives: at the highest dose activity change, negative = cytotoxicity, most hits filed as cytotoxic; actives 0.93% (n = 130,000);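 further: 0% = DMSO and -100% = full killing by reference compound; nearly all actives have a fitted effect of over 55% in size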
#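 H1299-p53 A138V cells (temperature-sensitive p53) exposed 24 h to up to 46 uM compound at 32C, where p53 is wild-type in conformation. Viability read as ATP luminescence and normalised to DMSO and 100 uM tamoxifen. AC50 fitted with the Hill equation.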
# IkB signaling – inhibitors of IkB signaling in ABC-DLBCL cells; AID 445; ABC-DLBCL IkBa-CBG/CBR dual luciferase ratio, 4 h; response scale: scaled: untreated 0%, proteasome inhibitor 100%; Potency, µM (series often up to 57.1 µM), without a hit: at the highest dose IkBa stabilization activation; actives 0.04% (n = 110,000); active means well fitted curve in the direction sought with a large enough effect in the signal ratio, not every such curve was filed as active; inconclusive means small, poorly fitted or top-dose-only effect, or a change in a side signal; the % refers to the signal ratio;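 further: the direction sought is a rising ratio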
#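 Luminescence ratio of IκBα-fused green versus native red beetle luciferase in OCI-Ly3 cells, 4 h post-doxycycline with compound; red signal alone, scaled from basal (0%) to zero light (-100%), flagged nonspecific or cytotoxic effects.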
# * = called active by the depositor; ? = inconclusive; . = no result given; [ ] = another dose, or the depositor's remark. Sampled rows, rich in hits. Any-hit rate of the full collection: about 2.5%. Unless noted, the call rests on the fitted dose curve; in most records, active means well fitted curve in the direction sought with a large enough effect; inconclusive means small, poorly fitted or top-dose-only effect, or another doubt; inactive means no such curve, though single readings can be large; an effect the other way counts as inactive or inconclusive. Potency means the concentration at half of the fitted maximal effect.
SMILES,p53ts 39C tox,Caspase-1 inhib,Caspase-7 inhib,FLuc inh,p53ts 32C kill,IkB signaling
CC(C)COc1ccc(-c2nnc(-c3ccco3)o2)cc1,?,-5%,-4%,16µM*,?,?
Cc1ccc(SC/C(O)=C(\C#N)c2nc3ccccc3s2)cc1,4%,1%,-2%,-2%,?,?
COC(=O)c1ccccc1NC(=O)C1CCN(S(=O)(=O)c2cc(C)ccc2OC)CC1,4%,-3%,-2%,2%,19%,?
CC(C)(C)n1ncc2c(=O)n(CC(=O)c3ccc(Cl)cc3)cnc21,-16%,0%,-3%,20µM*,-1%,-1%
CS(=O)(=O)c1ccc2nc(NC(=O)C3COc4ccccc4O3)sc2c1 (configuration not stated),-11%,1%,0%,?,-7%,?
COc1cccc(NS(=O)(=O)c2ccc3[nH]c4c(c3c2)CCCCCC4)c1,20µM*,.,.,.,14%,?
Cc1cccc(N2CCN(c3ncnc4c3cnn4-c3ccc(Cl)cc3)CC2C)c1 (configuration not stated),16µM*,.,.,.,?,?
COc1ccc(Cc2nnc(SC)[nH]c2=O)cc1OC,2%,0%,-3%,1%,-3%,2%
COc1ccc(NC(=O)c2c(-c3ccccc3)c(-c3ccccc3)nn(C)c2=O)c(OC)c1,6%,.,.,.,9%,?
CSC(=NC1CCCCC1)NS(=O)(=O)c1ccccc1,-3%,-2%,0%,1%,7%,0%
Cc1nn(Cc2ccc(Cl)cc2)c(C)c1NC(=O)c1cc(-c2ccc3c(c2)OCO3)on1,?,-1%,0%,1%,?,13%
Cc1ccc(C2c3c(-c4cc(C)ccc4O)n[nH]c3C(=O)N2Cc2ccco2)cc1 (configuration not stated),25µM*,.,.,.,?,?
c1ccc(CNc2ccc3ccccc3n2)nc1,?,-1%,-3%,25µM*,?,?
COc1ccccc1-c1cc(C(F)(F)F)nc(S(=O)(=O)CCCC(=O)Nc2cc(OC)c(OC)c(OC)c2)n1,5µM*,.,.,.,6.3µM*,-7%
COc1ccc(/C=C/c2nc(C#N)c(N3CCC(C)CC3)o2)cc1OC,-15%,.,.,.,1%,?
COc1ccc(Oc2ncc3nc(-c4cn(C)c5ccccc45)c(=O)n(C4CC4)c3n2)cc1,-6%,-18%,-25%,1%[11.4 µM],-1%,-1%[11.4 µM]
CC(=O)Nc1ccc(-c2nc3c(C)cccc3[nH]2)cc1,?,1%,0%,3.2µM*,?,?
O=C(Nc1cccc(-c2nc3ccccc3[nH]2)c1)c1ccco1,-6%,-1%,1%,25µM*,11%,1%
Cc1ccc(Cn2c(SCC(=O)NCc3ccccc3)nc3ccsc3c2=O)cc1,16µM*,.,.,.,0%,-2%
Cc1cc(N2CCN(C)CC2)nc2ccc(NC(=O)Nc3ccc(F)cc3F)cc12,?,.,.,.,-15%,?
Cc1ccc(CNC(=O)c2cnn3c(C)c(Cc4c(F)cccc4Cl)c(C)nc23)cc1,?,.,.,.,2%,?
COc1cccc(-c2cc(C(=O)N3CCN(c4ncccn4)CC3)c3ccccc3n2)c1,?,-1%,-2%,6.3µM*,13µM*,?
CCN1CCN(CCC(=O)Nc2ccccc2OC)CC1,3%,-7%,-2%,2%,-6%,1%
N#Cc1sc2nc(C3CC3)cc(-c3ccccc3)c2c1N,12%,.,.,.,4%,.
Cc1csc(NC(=O)c2ccccc2O)n1,?,-1%,-3%,25µM*,?,?
SMILES,p53ts 39C tox,Caspase-1 inhib,Caspase-7 inhib,FLuc inh,p53ts 32C kill,IkB signaling
O=c1cc(-c2ccccc2)[nH]c2nc3ccccc3n12,2µM*,-6%,-10%,2.5µM*,2µM*,?
CC1CCc2c(cc(-c3ccccc3)n2-c2ccc(C(=O)NC(C)C)cc2)C1 (configuration not stated),16µM*,.,.,.,44%,0%
CC(=O)Nc1ccc(-c2cc3ccccc3o2)cc1,.,.,.,4µM*,.,.
CCOC(=O)CC(NS(=O)(=O)c1ccc2[nH]c3c(c2c1)CCCC3)c1ccccc1Cl (configuration not stated),13µM*,.,.,.,32%,0%
Cc1ccc(NC(=O)CSc2nc3ccccc3nc2Cc2ccccc2)c(Cl)c1,-14%,.,.,.,-2%,-1%
CCN(CC)C(=O)c1sc2nc(-c3ccc(OC)cc3)cn2c1C,?,-2%,2%,13µM*,?,4%
CCOc1ccccc1NC(=O)c1ccccc1-c1nc(-c2ccccc2OC)no1,-13%,-2%,-4%,25µM*,-20%,?
COCCCNC(=O)c1ccc2c(c1)N(Cc1ccccc1)C(=O)c1ccccc1S2,?,.,.,.,-2%,1%
CC(C)C(=O)Nc1cccc(C(=O)NCc2ccc3c(c2)OCO3)c1,8%,0%,0%,0%,6%,5%
COc1ccc(CNC(=O)c2cc3cc(OC)ccc3oc2=O)cc1,-22%,.,.,.,10%,-2%
CNC(=O)[C@H]1O[C@H](n2cnc3c(NCc4cccc(I)c4)nc(Cl)nc32)[C@@H](O)[C@@H]1O,-11%,-1%,-3%,2%,32%,?
O=C(NC(=S)N(CCc1ccccc1)CCc1ccccc1)c1ccco1,11µM*,.,.,.,-10%,.
COc1ccc(-n2cc(-c3ccc4c(c3)OCO4)n(CC(=O)Nc3cc(Cl)ccc3C)c2=O)cc1,10µM*,.,.,.,10µM*,?
Oc1ccccc1-c1nc(-c2cccs2)c(-c2cccs2)[nH]1,25µM*,.,.,.,?,?
CCOc1ccc(NC(=O)c2ccncc2)cc1,-7%,0%,0%,-10%,-15%,-1%
Cc1ccc2c(c1)C(c1ccccc1)N(C(=O)C(C)C)CC(=O)N2 (configuration not stated),3%,-2%,2%,1%,-4%,1%
CC(C)(C)n1ncc2c(=O)n(CC(=O)NCc3ccccc3)cnc21,?,2%,-1%,20µM*,-25%,3%
N#CCC(=O)N1CCn2c1nc1ccccc12,-11%,-2%,-1%,-35%,-3%,0%
O=C(Cc1ccccc1)Nc1cccc(-c2nc3cccnc3s2)c1,10%,.,.,.,9%,2%
